These results are taken from PubChem BioAssay (Tox21).

SMILES strings stand for the structures. Values without a mark were called inactive. Results filed as inconclusive are left out. Active and inactive are the calls of the source. Unless noted, calls follow the shape of the dose curve; as a rule, active = well fitted curve in the direction sought with a large enough effect in the repeat runs; inconclusive = weak or mixed curves; inactive = no such curve, though single readings can be large; an effect the other way counts as inactive or inconclusive.

The nature of assay [1]: A CellTox Green Cytotoxicity Assay to monitor cytotoxicity in HEK293 cells - 32 hour (AID 1224881). Also: nearly all actives have a fitted effect of over 40% in size. The method, boiled down: (§1)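 Fluorescence from a DNA-binding dye excluded by viable cells was measured repeatedly in the same HEK293 wells (600 cells/well) during continuous compound exposure at 37 C. Each assay gives one read point: 0, 8, 16, 24, 32 or 40 h.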
Assay [2] is described as follows: A CellTox Green Cytotoxicity Assay to monitor cytotoxicity in HepG2 cells - 0 hour (AID 1224882). Also: nearly all actives have a fitted effect of over 35% in size. The method, boiled down:
(§2)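 Real-time cytotoxicity: fluorescence of a cell-impermeant cyanine dye binding DNA of dead HepG2 cells, measured repeatedly (0–40 h) during compound exposure at 37 C. Cells seeded 600/well with reagent, dosed after 5 h.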

A short description of assay [3]: A CellTox Green Cytotoxicity Assay to monitor cytotoxicity in HepG2 cells - 32 hour (AID 1224883). Also: nearly all actives have a fitted effect of over 50% in size. The method, boiled down: as §2
Assay [4] in a line: A CellTox Green Cytotoxicity Assay to monitor cytotoxicity in HEK293 cells - 8 hour (AID 1224884). Also: nearly all actives have a fitted effect of over 35% in size. The method, boiled down:
as §1

Assay [5] is described as follows: qHTS RealTime-Glo MT Cell Viability Assay in HepG2 cells - 16 hour (AID 1224885). Also: nearly all actives have a fitted effect of over 50% in size. The method, boiled down:
(§3)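 Tox21 10K library screened in qHTS format on HepG2 cells carrying RealTime-Glo reagents. Compounds were added after a 5 h preincubation, and the luminescent signal from continuous culture was measured repeatedly during 40 h treatment.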
(qHTS replaces the single test concentration by a dilution series.)

A short description of assay [6]: qHTS RealTime-Glo MT Cell Viability Assay in HEK293 cells - 24 hour (AID 1224886). Also: top concentration of the series differs between compounds; nearly all actives have a fitted effect of over 50% in size. An outline of the steps: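 Luminescence generated by NanoLuc from substrate produced by living HEK293 cells served as the viability signal. Each value reflects the reading at its stated time point during continuous 40 h compound exposure at 37 C.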
Assay [7] in a line: qHTS RealTime-Glo MT Cell Viability Assay in HEK293 cells - 8 hour (AID 1224887). Also: top concentration of the series differs between compounds; nearly all actives have a fitted effect of over 50% in size. The method, boiled down:
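Luminescence, which tracks viable cell number through reduction of the prosubstrate to a NanoLuc substrate, was read over continuous 37 C culture. Cells (600/well) were premixed with reagent and rested 5 h before 23 nL of compound in DMSO was pinned.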

Assay [8] is described as follows: A CellTox Green Cytotoxicity Assay to monitor cytotoxicity in HEK293 cells - 16 hour (AID 1224888). Also: nearly all actives have a fitted effect of over 35% in size. An outline of the steps:
as §1

Assay [9] is described as follows: qHTS RealTime-Glo MT Cell Viability Assay in HepG2 cells - 0 hour (AID 1224889). Also: nearly all actives have a fitted effect of over 50% in size. The method, boiled down: as §3
The nature of assay [10]: A CellTox Green Cytotoxicity Assay to monitor cytotoxicity in HepG2 cells - 8 hour (AID 1224890). Also: nearly all actives have a fitted effect of over 45% in size. An outline of the steps: as §2
Assay [11] can be described thus: qHTS assay to identify small molecule antagonists of the estrogen receptor alpha (ER-alpha) signaling pathway using the BG1 cell line in the presence of 0.1 nM 17-beta-estradiol - cell viability counter screen (AID 1259241). Also: nearly all actives have a fitted effect of over 40% in size. An outline of the steps: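 CellTiter-Fluor read (30 min, 37C) on ER-alpha/ERE-luc VM7Luc4E2 cells; 22 hr compound treatment; agonist 0.1 nM E2 final; same-well multiplex.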

Assay [12] can be described thus: qHTS assay to identify small molecule antagonists of the androgen receptor (AR) signaling pathway using the MDA cell line in the presence of 0.5 nM R1881 - cell viability counter screen (AID 1259242). Also: nearly all actives have a fitted effect of over 45% in size. An outline of the steps: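 Live-cell protease activity was measured by CellTiter-Fluor fluorescence after 30 min. Before that, MDA-kb2 MMTV-luciferase cells had 16 hr at 37C without CO2, exposed to test compounds and 0.5 nM R1881 final.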

For assay [13], the target named is Estrogen receptor (Homo sapiens) (UniProt P03372). Briefly: qHTS assay to identify small molecule antagonists of the estrogen receptor alpha (ER-alpha) signaling pathway using the BG1 cell line in the presence of 0.1 nM 17-beta-estradiol (AID 1259244). Also: nearly all actives have a fitted effect of over 50% in size. An outline of the steps: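 Luciferase luminescence (ONE-Glo, 30 min at room temperature) was read after 22 hr at 37C exposure to compounds plus 17beta-estradiol at 0.1 nM final. Cells were VM7Luc4E2 with endogenous ER-alpha and an ERE-driven luciferase, pre-cultured 5 days in hormone-depleted medium.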

Assay [14] is described as follows: qHTS assay to identify small molecule HDAC inhibitors (AID 1259364). Also: top concentration of the series differs between compounds; nearly all actives have a fitted effect of over 45% in size. An outline of the steps:
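Luminescence read after 30 min room-temperature HDAC-Glo incubation measures cellular class I/II HDAC activity. Compounds were applied for 2 hr at 37 C to HCT-116 wild-type cells seeded the day before.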

The nature of assay [15]: qHTS assay to identify small molecule HDAC inhibitors - cell viability counter screen (AID 1259365). The method, boiled down: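 To flag cytotoxic hits, 1,500 wild-type HCT-116 cells per well, plated the day before, receive test compounds for 2hr at 37 C before CellTiter-Glo reagent and a luminescence read.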
Assay [16] is described as follows: qHTS assay to identify small molecule agonists of the sonic hedgehog signaling (Shh) pathway - cell viability counter screen (AID 1259366). Also: nearly all actives have a fitted effect of over 50% in size. Also: potency is read from the fitted curve at half-maximal effect. The method, boiled down: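 Fluorescence from CellTiter-Fluor reports live cells in this counter screen. NIH/3T3-derived Gli1-Luc reporter cells receive test compounds for 24hr at 37C; reagent goes in at 23hr.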
Assay [17] can be described thus: qHTS assay to identify small molecule antagonists of the sonic hedgehog signaling (Shh) pathway - cell viability counter screen (AID 1259367). Also: nearly all actives have a fitted effect of over 55% in size. The method, boiled down:
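CellTiter-Fluor signal in conditioned medium-stimulated 3T3 Gli1-Luc cells, 23 hr compound exposure, 37C.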

The nature of assay [18]: qHTS assay to identify small molecule agonists of the sonic hedgehog signaling (Shh) pathway (AID 1259368; calls by dose curve;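 also: NIH/3T3-derived 3T3Gli1-Luc cells carrying a stable Gli1-driven firefly luciferase reporter; series mostly up to about 92 µM; nearly all actives have a fitted effect of over 15% in size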). The method, boiled down:
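Luminescence was read after 30 min at room temperature with luciferase reagent. Before that, 3T3Gli1-Luc cells (NIH/3T3 clone, stable Gli1-Luc reporter; 2,000/well) were exposed to compounds for 24 hr at 37C, 5% CO2, compounds being added 4 hr post-plating.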

The nature of assay [19]: qHTS assay to identify small molecule phospholipidosis (PLD) inducers (AID 1259344; active = well fitted curve in the direction sought with a large enough effect; an effect the other way counts as inactive or inconclusive). An outline of the steps: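 Accumulated phospholipid, stained red by LipidTOX during 24 h compound treatment of HepG2 cells at 37 C, is quantified from images as pit number and intensity, normalised per cell using Hoechst-stained nuclei.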

Chain of Estrogen receptor (Homo sapiens) (P03372 whole entry, looked up): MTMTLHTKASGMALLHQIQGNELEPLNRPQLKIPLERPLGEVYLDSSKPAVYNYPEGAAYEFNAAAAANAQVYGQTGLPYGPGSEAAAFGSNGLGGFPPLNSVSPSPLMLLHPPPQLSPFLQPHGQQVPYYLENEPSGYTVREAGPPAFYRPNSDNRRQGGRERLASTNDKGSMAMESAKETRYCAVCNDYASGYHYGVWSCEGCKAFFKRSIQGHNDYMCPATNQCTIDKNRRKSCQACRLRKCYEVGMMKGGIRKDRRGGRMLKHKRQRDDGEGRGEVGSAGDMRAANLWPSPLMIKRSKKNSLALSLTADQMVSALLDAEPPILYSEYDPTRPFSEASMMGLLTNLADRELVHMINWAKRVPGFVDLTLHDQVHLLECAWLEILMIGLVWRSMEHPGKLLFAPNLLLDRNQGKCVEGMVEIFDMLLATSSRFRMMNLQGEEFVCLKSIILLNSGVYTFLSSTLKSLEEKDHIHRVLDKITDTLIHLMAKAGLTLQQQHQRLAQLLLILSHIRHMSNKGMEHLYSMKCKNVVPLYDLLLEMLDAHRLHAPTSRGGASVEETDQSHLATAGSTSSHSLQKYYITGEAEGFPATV

Regarding `Cc1ccc(C(N)=O)cc1N`, the Potency entry in assay [1], in assay [2], in [3], in assay [4], in assay [5] and in assay [6] was “inactive” in each case. Moreover, the Potency result in assay [7], in assay [8], in assay [9], in assay [10], in assay [11] and in [12] was “inactive” throughout. Also, the Potency result in assay [13], in assay [14], in [16] and in assay [17] was “inactive” in each case. Moreover, the result in assay [15] and in assay [18] was inactive.
As to `CCCCCCCCC(CO)CCCCCC` (configuration not stated), the Potency entry in assay [1], in assay [2], in [3], in [4], in assay [5] and in assay [6] was “inactive” throughout. The Potency result in assay [7], in [8], in assay [9], in assay [10], in assay [11] and in assay [12] was “inactive” each time. The Potency entry in assay [13], in assay [14], in assay [16] and in [17] was “inactive” in each case. Further, the call in assay [15] and in [18] was inactive.
For `CCCCC(CC)COCCCN` (configuration not stated), the Potency entry in assay [1], in [2], in assay [3], in assay [4], in [5] and in [7] was “inactive” throughout. The Potency result in assay [8], in assay [9], in assay [10], in [11], in assay [12] and in assay [13] was “inactive” in each case. Also, the Potency result in assay [14], in assay [16] and in assay [17] was “inactive” throughout. In addition, the compound was called inactive in assay [15] and in assay [18].
Take `O=c1c2ccccc2nnn1CCl`: the Potency result in assay [1], in assay [2], in [3], in [4], in assay [5] and in assay [6] was “inactive” throughout. For the same compound, the Potency entry in assay [7], in assay [9], in assay [10], in [11], in [12] and in assay [13] was “inactive” each time. The Potency entry in assay [14] and in assay [16] was “inactive” throughout. The compound was classed as inactive in assay [15] and in assay [18].
As to `CCCCC(CC)(CO)CO`, the Potency entry in assay [1], in assay [2], in [3], in assay [4], in assay [5] and in assay [6] was “inactive” throughout. The Potency entry in assay [7], in [9], in assay [11], in [12], in assay [14] and in assay [16] was “inactive” each time. In assay [17], the Potency result was “inactive”. The compound was called inactive in assay [15] and in [18].
As to `Oc1ccc(C(O)CNCCCCCCNCC(O)c2ccc(O)c(O)c2)cc1O` (configuration not stated), the Potency entry in [1], in [2], in [3], in assay [4], in assay [5] and in assay [6] was “inactive” each time. Further, the Potency result in assay [8], in assay [9], in [10], in assay [11], in assay [12] and in [19] was “inactive” each time. Besides, the Potency entry in assay [14] was “inactive”. In addition, the compound was classed as inactive in [15] and in assay [18]. For the same compound, the Potency in assay [16] was 8.41 µM (active).
Regarding `O=C(c1ccc(O)cc1)c1ccc(O)cc1`, the Potency entry in assay [1], in assay [2], in assay [3], in assay [4], in assay [6] and in [7] was “inactive” each time. The Potency result in assay [8], in assay [9], in assay [10], in assay [11], in assay [12] and in [13] was “inactive” in each case. In addition, the Potency result in [16] was “inactive”. In addition, the result in [15] and in assay [18] was inactive.
`O=c1[nH]cnc2ccccc12`: the Potency entry in assay [1], in assay [2], in assay [3], in assay [4], in [5] and in assay [6] was “inactive” in each case. The Potency entry in assay [7], in [9], in [10], in assay [11], in [12] and in assay [13] was “inactive” throughout. Further, the Potency result in assay [14], in [16] and in [17] was “inactive” each time. Further, the result in assay [15] and in assay [18] was inactive.
